From PubChem BioAssay (NCATS)
Records with an inconclusive call do not appear. Active and inactive are the calls of the source. Calls come from the whole dose curve; as a rule, active = well fitted cell-killing curve with a large enough effect; inconclusive = small, poorly fitted or top-dose-only effect, or effect the other way; inactive = no such curve, though single readings can be large or run the other way.

Assay: Quantitative High-Throughput drug screen in 47 multiple myeloma cell lines against the NCATS MIPE library collection: KMS20_JCRB cell viability assay (AID 1918973); note: nearly all actives have a fitted effect of over 45% in size
Settings: CellTiter-Glo ATP, 48 h; series mostly up to 45.8 µM
From the text: PI: Beverly A. Mock Ph.D.
Laboratory of Cancer Biology and Genetics,
Center for Cancer Research, National Cancer Institute,
National Institute of Health, Bethesda, Maryland
Drug resistance and disease progression are common in multiple myeloma (MM) patients, underscoring the need for new therapeutic combinations. […] We hypothesized that effective combinations would reduce MYC expression and enhance p16 activity. […] These preclinical data identify potentially useful drug combinations for evaluation in drug-resistant MM and reveal potential mechanisms of combined drug sensitivity.
Described herein is the primary MIPE qHTS used to cherrypick compounds. Validated compounds were then further tested for potential synergistic activiy.
[1] Peat TJ, Gaikwad SM, Dubois W, Gyabaah-Kessie N, Zhang S, Gorjifard S, Phyo Z, Andres M, Hughitt VK, Simpson RM, Miller MA, Girvin AT, Taylor A, Williams D, D'Antonio N, Zhang Y, Rajagopalan A, Flietner E, Wilson K, Zhang X, Shinn P, Klumpp-Thomas C, McKnight C, Itkin Z, Chen L, Kazandijian D, Zhang J, Michalowski AM, Simmons JK, Keats J, Thomas CJ, Mock BA. Drug combinations identified by high-throughput screening promote cell cycle transition and upregulate Smad pathways in myeloma. Cancer Lett. 2023 Aug 1;568:216284. doi: 10.1016/j.canlet.2023.216284. Epub 2023 Jun 24. PMID: 37356470; PMCID: PMC10408729.
SEQUENCE No. (e.g., 1, 2, 3, etc.); […] (e.g., Cells, Incubation, Reagent, etc.); VALUE and DESCRIPTION.
1; Cells; 5 uL; white, solid bottom 1536-well Greiner assay plate.
2; Compounds; 23 nL; Kalypsis pin tool (Wako USA) equipped with a 1536-well pin head to transfer to the assay plates.
3; Incubation; 48 hours; 37C incubation.
4; Reagent;5uL; CellTiter Glo (Promega).
5; Detector; 425V; Luminescence; Viewlux PerkinElmer.
NOTES (numbers refer to Sequence numbers above)
1. The cell-based screening methods employed in this study were like those previously published. Briefly, the corresponding myeloma cell lines were screened in 1,536-well plates with 500 cells, 5-uL per well for inhibition of cell viability (assessed by measuring ATP levels with CellTiterGlo).
2. NCATS MIPE 4.0 library of approved and investigational drugs were added using the Kalypsis pin tool. Wells treated with DMSO only for 100% viability and media only wells for 0% viability were used as controls.
3. The assay plates were covered and incubated for 48 hours in a 37C, 5% CO2 incubator with controlled humidity.
4. After 48 hours, CellTilter-GloTM luminescent substrate mix (Promega) reagent was added to the assay plate and plates we incubated for 5 min at room temperature.
5. Signal was measured as median relative luminescence units on a ViewLux (PerkinElmer) multiplate reader.
[1] Heske CM, Davis MI, Baumgart JT, Wilson K, Gormally MV, Chen L, Zhang X, Ceribelli M, Duveau DY, Guha R, Ferrer M, Arnaldez FI, Ji J, Tran HL, Zhang Y, Mendoza A, Helman LJ, Thomas CJ. Matrix Screen Identifies Synergistic Combination of PARP Inhibitors and Nicotinamide Phosphoribosyltransferase (NAMPT) Inhibitors in Ewing Sarcoma. Clin Cancer Res. 2017 Dec 1;23(23):7301-7311. doi: 10.1158/1078-0432.CCR-17-1121. Epub 2017 Sep 12. PMID: 28899971; PMCID: PMC6636827.
Potency is the fitted concentration of half-maximal effect.

Compound	Potency
O=C(N[C@@H](COc1ccc2[nH]c(=O)[nH]c2c1)c1ccccc1)c1cccn(Cc2ccc(F)c(F)c2)c1=O	18700 nM (active)
C[C@]12COC(=O)C[C@@H]1CC[C@@H]1[C@H]2CC[C@@]2(C)[C@H]1CC[C@]2(C)O	inactive
Cc1ccccc1-n1c(Cn2ncc3c(N)ncnc32)nc2cccc(C)c2c1=O	132 nM (active)
COc1cc([C@@H]2c3cc4c(cc3[C@@H](O)C3COC(=O)C32)OCO4)cc(OC)c1O (stereo not given in full)	66.2 nM (active)
CC(C)(C)c1cc(C=C(C#N)C#N)cc(Br)c1O	13200 nM (active)
Cc1c(N)nc([C@H](CC(N)=O)NC[C@@H](N)C(N)=O)nc1C(=O)N[C@H](C(=O)N[C@@H](C)[C@H](O)[C@@H](C)C(=O)N[C@@H](C(=O)NCCc1nc(-c2nc(C(=O)NCCC[S+](C)C)cs2)cs1)[C@@H](C)O)C(O[C@H]1O[C@H](CO)[C@H](O)[C@@H](O)[C@@H]1O[C@H]1O[C@H](CO)[C@@H](O)[C@H](OC(N)=O)[C@H]1O)c1cnc[nH]1 (stereo not given in full)	935 nM (active)
CC(O)=C(C#N)C(=O)Nc1cc(Br)ccc1Br	6620 nM (active)
O=c1cccc2n1CC1CNC[C@H]2C1	11800 nM (active)
NC1CC1c1ccccc1 (stereo not given)	inactive
c1cc2c(cc1[C@H]1OC[C@H]3[C@H]1CO[C@H]3c1ccc3c(c1)OCO3)OCO2	inactive
O=[N+]([O-])c1ncc[nH]1	inactive
CC[C@@H]1[C@@H](C)O[C@@](O)([C@@H](C)[C@H](O)[C@H](C)[C@H]2OC(=O)C=CC=C[C@@H](C)[C@@H]([C@@H](C)[C@@H](O)[C@H](C)[C@@]3(O)C[C@H](O[C@H]4C[C@H](O)[C@H](O)[C@H](C)O4)[C@H](CC)[C@@H](C)O3)OC(=O)C=CC=C[C@@H]2C)C[C@H]1O[C@H]1C[C@H](O)[C@H](O)[C@H](C)O1	833 nM (active)
CN1CCN(c2ccc([N+](=O)[O-])c3no[n+]([O-])c23)CC1	8330 nM (active)
C[C@]12Cc3cn[nH]c3C[C@@H]1CC[C@@H]1[C@H]2CC[C@@]2(C)[C@H]1CC[C@]2(C)O	inactive
CC=C(C)C(=O)N[C@@H](c1ccccc1)[C@@H](O)C(=O)O[C@H]1C[C@@]2(O)[C@@H](OC(=O)c3ccccc3)[C@@H]3[C@]4(OC(C)=O)CO[C@@H]4C[C@H](O)[C@@]3(C)C(=O)[C@H](OC(C)=O)C(=C1C)C2(C)C	inactive
COc1cc2cc(c1Cl)N(C)C(=O)C[C@H](OC(=O)C(C)C)[C@]1(C)O[C@H]1[C@H](C)[C@@H]1C[C@@](O)(NC(=O)O1)[C@H](OC)C=CC=C(C)C2	inactive
C[C@@H]1O[C@@H](O[C@@H]2C=C3CC[C@@H]4[C@@H](CC[C@]5(C)[C@H](c6ccc(=O)oc6)CC[C@@]45O)[C@@]3(C)CC2)[C@H](O)[C@H](O)[C@H]1O	18.7 nM (active)
Cc1nc(-c2ccc(-c3ccc(C(=O)N4CCc5cc6c(cc54)C4(CCN(C)CC4)CO6)cc3)c(C)c2)no1	inactive
C#C[C@]1(O)C=C[C@@H]2[C@@H]3CCC4=CC(=O)CC[C@@H]4[C@H]3CC[C@@]21CC	inactive
CN1[C@H]2CC(O)C[C@H]1[C@H]1O[C@H]12 (stereo not given in full)	11800 nM (active)

Compound	Potency
CO[C@H]1CCC(O[C@H]2C[C@H]([C@]3(C)CC[C@]4(C[C@H](O)[C@@H](C)[C@@H]([C@@H](C)C=C(C)C(=O)[C@H](C)C[C@H](C)C(=O)O)O4)O3)O[C@]3(O[C@@H]([C@H]4O[C@@](O)(CO)[C@H](C)C[C@H]4C)C[C@H]3C)[C@H]2C)O[C@H]1C (stereo not given in full)	235 nM (active)
N=c1c2c(-c3ccccc3)c(-c3ccccc3)n(Cc3ccccc3)c2ncn1C1CCC(O)CC1 (stereo not given)	2640 nM (active)
Clc1ccccc1C(c1ccccc1)(c1ccccc1)n1cccn1	inactive
CCc1c(C(=O)C(N)=O)c2c(OCC(=O)O)cccc2n1Cc1ccccc1	inactive
CC[C@@]1(O)C(=O)OCc2c1cc1n(c2=O)Cc2cc3ccccc3nc2-1	209 nM (active)
Cc1[nH]nc2ccc(-c3cncc(OC[C@@H](N)Cc4c[nH]c5ccccc45)c3)cc12	1180 nM (active)
CCN(CC)C(=O)c1ccc(C2=CC3(CCNCC3)Oc3cccc(O)c32)cc1	inactive
O=c1[nH]c2ccccc2n1C1CCN(Cc2ccc(-c3[nH]c4cc5ncnc5cc4nc3-c3ccccc3)cc2)CC1	2350 nM (active)
CC1=C(O)C(=O)C=C2C1=CC=C1[C@@]2(C)CC[C@@]2(C)[C@@H]3C[C@](C)(C(=O)O)CC[C@]3(C)CC[C@]12C	935 nM (active)
C[C@@]12OC(=O)[C@]1([C@@H](O)[C@@H]1C=CCCC1)NC(=O)[C@H]2CCCl	29.6 nM (active)
Cc1ccccc1-n1c(Cn2cnc3c(N)ncnc32)nc2cccc(C)c2c1=O	296 nM (active)
C#CC1(O)CCC2C3CCC4=CC(=O)CCC4(C)C3CCC21C (stereo not given)	inactive
CC(C)N(CCNC(=O)CN1CCCC1=O)C(C)C	inactive
CC(C)[C@]12O[C@@H]1[C@@H]1O[C@]13[C@]1(O[C@H]1C[C@@H]1C4=C(CC[C@@]13C)C(=O)OC4)[C@H]2O	inactive
COc1ccc(C(=O)c2c(C)n(CCN3CCOCC3)c3cc(I)ccc23)cc1	5260 nM (active)
CC(C)N[C@@H]1CCn2c(=O)[nH]c3cccc(c32)[C@@H]1O	10500 nM (active)
C=CCON=C(C[C@H]1O[C@@H]2O[C@]3(C)CC[C@@H]4[C@H](C)CC[C@@H]([C@H]1C)[C@@]24OO3)[C@H]1O[C@@H]2O[C@]3(C)CC[C@H]4[C@H](C)CC[C@@H]([C@@H]1C)[C@@]24OO3	372 nM (active)
Cc1c(C(=O)Nc2cccc(C(F)(F)F)c2)cc(-c2ccccc2)n1CCCN1CCOCC1	16600 nM (active)
O=c1[nH]c2ccc(Cl)cc2c(N[C@@H]2CN3CCC2CC3)c1-c1nc2ccccc2[nH]1	166 nM (active)
COC1=CC(C)=C[C@@H](C)[C@@H](O)[C@@H](C)CC(C)=CC=C[C@H](OC)[C@H]([C@@H](C)[C@@H](O)[C@H](C)[C@@]2(O)C[C@@H](O)[C@H](C)[C@@H](C(C)C)O2)OC1=O	1 nM (active)
